PKA kinase inh: blocks human protein kinase A activity. P17612. PKA Kemptide phosphorylation, Kinase-Glo ATP luminescence. inhibition, % at 6 µM. 65,000 compounds, 0.1% hits;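 active = inhibition above the screen-wide mean inhibition plus 3 SD, cut at about 21% in these data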
D1 allo mod: allosteric modulators of human D1 dopamine receptor | B-score at 10 µM | P21728 | HEK293 D1, CRE-luciferase, dopamine EC30 potentiation; actives deviate in either direction | 58,000 compounds, 5.9% hits | AID 641;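 active = luminescence count or its row- and column-corrected plate score outside the 99.7% band of the plate's sample wells, on either side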
hDAT+cocaine: human DAT dopamine uptake with cocaine, either direction; LLC-PK1 hDAT cells, [14C]-dopamine uptake with cocaine IC80; actives deviate in either direction; 110,000 compounds, 1.3% hits; B-score at 10 µM; Q01959;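 active = Z score or B-score, a plate-position-corrected score, falls beyond the plate's 99.7% confidence bounds, in either direction; inactive = both scores lie inside the 99.7% bounds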;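 also: scored against the spread of the other compound wells on the same plate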
ROCK2 blocker: blocks human Rho kinase 2 activity. purified ROCK2, Kinase-Glo ATP depletion luminescence. inhibition, % at 6 µM. 60,000 compounds, 0.35% hits. AID 604;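 active = inhibition above the screen-wide mean inhibition plus 3 SD, cut at about 18% in these data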;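 also: plate controls were DMSO wells for no effect and Y-27632 control wells after no-enzyme background subtraction for full effect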
D1 PAM confirm: D1 receptor (human) allosteric modulation, confirmed; AID 642; HEK293 D1 CRE-luciferase, dopamine EC30 potentiation; hits give high values; shares compounds with D1 allo mod; luminescence at 10 µM; 2,200 compounds, 88% hits;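 active = luminescence in either of two replicates above the same-plate mean plus 3 SD of the low-dose dopamine control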
D1 no dopamine: activates D1 CRE-luciferase signal without dopamine present | shares compounds with D1 allo mod | HEK293 D1 CRE-luciferase, luminescence, no dopamine; hits give high values | luminescence at 10 µM | 1,900 compounds, 0.8% hits; in the data active = luminescence above about 3900
Isoprot counter: alters isoproterenol CRE-luciferase response in HEK293 cells. shares compounds with D1 allo mod. HEK293 D1 CRE-luciferase, isoproterenol EC30 counter-screen. calls only at 10 µM. 2,200 compounds, 63% hits. AID 647;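 active = luminescence in either replicate above plate mean of wells with a partly effective reference agonist dose plus 3 SD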;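 also: isoproterenol raises cAMP through native beta-adrenoceptor Gs so signal bypasses D1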
The depositor's hits bear a star; i = inactive; / = no result shown; + = active, no number. The full list was thinned out, with hits kept by preference.

SMILES	PKA kinase inh	D1 allo mod	hDAT+cocaine	ROCK2 blocker	D1 PAM confirm	D1 no dopamine	Isoprot counter
NCCCC[C@H](N)c1nnc([C@H](CCC(=O)O)NC(=O)C2CCNCC2)o1	/	/	-0.15	/	/	/	/
CNC(=O)C(=O)NCCc1ccc(Cl)cc1	/	/	-0.95	/	/	/	/
O=C1NC(c2ccco2)Nc2ccccc21 (stereo not given)	-8	-0.069	0.42	-9	/	/	/
COc1cc(CN(C)CC(=O)c2[nH]c(C)c(C(C)=O)c2C)ccc1OC(F)F	3	5*	1	-1	7936*	1244	+
CC(C)(C)[C@H]1C=C(C(N)=O)O[C@@H](OCc2ccc(CO)cc2)C1	/	/	-0.017	/	/	/	/
CC(=O)C(C)Oc1ccc2c3c(c(=O)oc2c1)CCCC3 (stereo not given)	9	7.8*	0.83	4	8432*	/	+
C=CCc1cccc2cc(C(=O)N(CC)CC)c(=O)oc12	-3	0.17	-0.14	2	/	/	/
CCCCn1c(=O)[nH]c(=O)c2c1nc(COC(=O)c1c(C)noc1C)n2CCC	-4	6.2*	1.4	-1	14616*	1628	+
Cc1ccc(Cn2c(SCC(=O)Nc3cc(C)on3)nc3ccccc3c2=O)cc1	12	0.87	-0.28	4	/	/	/
C/C=C/Cn1c(SCc2ccc(Cl)cc2)nc2c1c(=O)[nH]c(=O)n2C	6	7.3*	-0.12	3	13964*	1680	+
CCCc1cc(=O)[nH]c(NCc2ccc(Cl)cc2)n1	0	2.8*	0.59	-4	8064*	1432	i
Nc1nonc1-n1nncc1-c1ccccc1	28*	5.9*	0.25	/	10724*	1496	+
COC(=O)c1[nH]c2cccc(Cl)c2c1NC(=O)CN(C)C1CCCCC1	-6	11*	0.11	-1	16352*	1684	+
COCCNC(=O)C(c1cccs1)N(C(=O)Cn1nnc2ccccc21)c1ccc(OC)cc1 (stereo not given)	/	/	-1.3	/	/	/	/
O=S(=O)(c1ccccc1)c1nc(-c2ccco2)oc1N1CCCCCC1	6	6.6*	-0.068	1	10268*	1700	i
CN(C)NC(=O)c1ccsc1NC(=O)c1ccc(S(=O)(=O)N(C)C)cc1	/	/	0.47	/	/	/	/
O=C1CCCc2oc3ccc(O)cc3c21	/	/	0.26	/	/	/	/
COc1cccc(-n2c(SC3CCOC3=O)nc3ccccc3c2=O)c1 (stereo not given)	-1	13*	-1	0	13364*	1604	+
COc1ccc(N/C=C2/CCCCC2=O)cc1	4	2.8*	0.82	6	4708	1400	i
CN1CCN(CCNC(=O)c2cc3c(=O)n(C)c4ccccc4c3n2C)CC1	11	4.6*	0.45	4	5788	/	i
Cc1c(C)c2c(C)nn(-c3ccccc3)c2[nH]c1=O	/	0.43	-0.69	/	/	/	/
CCOc1ccc(-c2nnc(-c3ccco3)o2)cc1OCC	-2	15*	1.1	-1	17272*	1612	+
COC(=O)c1cccc(NC(=O)Nc2ccc(Cl)c(Cl)c2)c1	/	/	-0.026	/	/	/	/
COc1ccc(-c2nn(C)c(=O)c3ccccc23)cc1CNC(=O)c1ccco1	-6	4.5*	0.25	-2	16184*	1660	+
O=C(NC1CC1)C1=C[C@@H](c2csc3ccccc23)C[C@@H](OCCCCO)O1	/	/	-0.64	/	/	/	/
SMILES	PKA kinase inh	D1 allo mod	hDAT+cocaine	ROCK2 blocker	D1 PAM confirm	D1 no dopamine	Isoprot counter
Cc1cc(-n2nc(C)cc2C)nc(NS(=O)(=O)c2ccccc2)n1	-1	3.8*	1	/	10456*	1500	i
O=C(NCc1ccc2c(c1)OCO2)c1cccc(Cl)c1	0	0.019	-0.14	3	/	/	/
CCOCCSc1nc2c(c(=O)[nH]c(=O)n2C)n1CCCc1ccccc1	5	5.6*	-0.056	9	12256*	1704	+
O=C(NC(Cc1ccccc1)C(=O)OCC(=O)N1CCc2ccccc21)c1ccco1 (stereo not given)	9	3.1*	-0.032	-2	5596	1648	i
COc1ccc(-c2nc(S(=O)(=O)c3ccc(C)cc3)c(N3CCCC3)o2)cc1	7	0.94	-0.045	5	/	/	/
C[N+](C)(C)C(Cc1ccccc1)C(=O)[O-] (stereo not given)	/	/	-0.038	/	/	/	/
CC1=C(C(=O)OCC(Br)(Br)Br)C(c2cccc([N+](=O)[O-])c2)NC(=O)N1CCCC(=O)O (stereo not given)	/	/	-0.2	/	/	/	/
COc1ccc(-c2cc(=O)oc3c(C)c(O)c(CN(C)C)cc23)cc1	-3	3.6*	0.37	1	9264*	1600	i
Cn1c(=O)c2c(nc(SCCCC#N)n2Cc2ccccc2F)n(C)c1=O	0	5.2*	0.049	0	15976*	1696	i
CCSc1nnc(NC(=O)COc2ccc3ccccc3c2)s1	/	/	-0.0019	/	/	/	/
Cc1nc2ccccc2c2oc(C(=O)NCC3COc4ccccc4O3)cc12 (stereo not given)	5	-3.5*	0.23	1	/	/	/
CCc1ccc2oc(=O)cc(CN3CCOCC3)c2c1	16	5.9*	0.48	3	13788*	1736	i
O=C(Nc1cccc(-c2cnc3ccccc3n2)c1)c1ccco1	1	-1.9	2.5	8	/	/	/
Cc1ccc(S(=O)(=O)Nc2ccc(O)c3ncccc23)cc1	/	/	1.7	/	/	/	/
CC(=NCc1cccnc1)C1=C(O)c2ccccc2C1=O	5	3*	1.7	6	5700*	2088	i
CCOc1ccc(CCNS(=O)(=O)c2cnc[nH]2)cc1OCC	-2	25*	-0.58	0	24048*	/	+
CCOC(=O)C1CCN(CC(=O)Nc2c(C(=O)OC)[nH]c3cccc(Cl)c23)CC1	8	3.7*	0.31	2	9896*	1640	+
Cc1cc(C)n(-c2nnc3n2N=C(c2c[nH]c4ccccc24)CS3)n1	8	9.8*	0.74	6	10564*	1848	+
CCCNC(=O)c1onc(CSc2ccncc2)c1C(=O)NCCC	/	/	-0.31	/	/	/	/
CC(C(=O)N1CCN(c2ccc(Cl)cc2)CC1)c1ncc(C(F)(F)F)cc1Cl (stereo not given)	/	/	-1	/	/	/	/
CCOC(=O)/C(N)=C/c1ncc(C(F)(F)F)cc1Cl	/	/	-0.67	/	/	/	/
O=C(c1ccc(COc2ccc3c(c2)CCC3)o1)N1CCN(c2ccccc2)CC1	14	0.13	0.97	6	/	/	/
COc1ccc(-c2ccc(=O)[nH]n2)cc1	2	8.2*	-0.13	/	10236*	1400	+
Cc1sc2nc(C(C)C)oc(=O)c2c1C	/	/	-1.2	/	/	/	/
O=C(Nc1ccc2c(c1)OCO2)NC1(C(F)(F)F)Oc2ccccc2O1	/	/	-3	/	/	/	/

Screening results from PubChem BioAssay.
